Hit rate of the full screen: of about 310,000 compounds, about 410 (0.13%) were called active. About 2% were inconclusive and are not listed. The rule behind the calls is not given here. These entries were drawn from the full list. Entries with a potency or affinity are not part of this list.
test: RSV antiviral activity via CPE protection, HEp-2 cells, primary 10 µM value included (AID 2391); settings: RSV-induced CPE inhibition, at 10 µM, active compounds read high

CPE inhibition, inactive:
CC(C)S(=O)(=O)CC(=O)c1ccc(Cl)cc1 1.72%
O=C(Cn1c2ccccc2c2nc3n(c(=O)c21)CCS3)Nc1ccccc1 0.68%
Cc1ccc(C(=O)Nc2ccc3c(c2)C(=O)NC3=O)cc1 3.34%
COc1cc(-c2nnc(SCc3ccccc3Cl)o2)cc(OC)c1OC 10.5%
COc1cc(OC)cc(-c2nnc(SCc3c(F)cccc3Cl)o2)c1 9.5%
CCc1nn(CC(=O)NCCCN(Cc2ccccc2)C(C)C)c(=O)c2cc3sccc3n12 3.25%
CC(OC(=O)CSc1ccc(F)cc1)C(=O)NC1(C#N)CCCCC1 (stereo unspecified) 1.61%
CC(C)(C)SCCNS(=O)(=O)c1ccccc1 2.31%
COc1ccc(C(=O)N/C(=C/c2cccs2)C(=O)NN)cc1OC 0.82%
COc1ccc(/C=C(/NC(=O)c2ccccc2)c2nc3ccccc3[nH]2)cc1OC 1.75%
O=C(N/C(=C/c1cccs1)c1nc2ccccc2[nH]1)c1ccccc1 -0.44%
Cc1ccc(C(=O)N/C(=C\c2cccs2)c2nc3ccccc3[nH]2)cc1 1.69%
Cc1ccc2oc(C(=O)Nc3ccc(S(=O)(=O)Nc4ncccn4)cc3)c(C)c2c1 1.95%
Cc1cc(C)c(C(=O)Nc2ccc(S(=O)(=O)Nc3onc(C)c3C)cc2)c(C)c1 0.27%
Cc1ccc2oc(C(=O)Nc3ccc(S(=O)(=O)Nc4onc(C)c4C)cc3)cc(=O)c2c1 1.61%
Cc1ccc2c(=O)cc(C(=O)Nc3ccc(S(=O)(=O)Nc4onc(C)c4C)cc3)oc2c1 1.69%
O=C(N/N=C/c1cc2c(cc1Cl)OCO2)c1cccc(Br)c1 0.51%
COc1ccc(C(c2nnnn2Cc2ccccc2)N2CCN(c3nc4ccccc4s3)CC2)cc1OC (stereo unspecified) 8.79%
CNC(=O)NC(=O)COC(=O)/C=C/c1cccc(Br)c1 4.26%
COC(=O)c1cccc(CSc2nc(-c3ccccc3)c(C#N)c(=O)[nH]2)c1 -0.22%
c1ccc(CSc2ncnc3ccccc23)cc1 -0.1%
c1ccc(OCCOc2ncnc3ccccc23)cc1 2.27%
O=C(COc1ncnc2ccccc12)NCCc1ccccc1 4.07%
O=C(COc1ncnc2ccc(Br)cc12)NC1CCCC1 -0.78%
N#CCSc1ncnc2ccccc12 0.16%
COCCNC(=O)COc1ncnc2ccc(Br)cc12 0%
CCOC(=O)c1c(C)c(C(=O)Nc2ccc3c(c2)OCCO3)c(C)n1C -0.46%
N#Cc1nc(-c2ccco2)oc1NCc1ccco1 1.01%
O=C(COc1ccccc1)Nc1ccccc1C(=O)NCc1ccco1 -0.74%
COc1ccc(NC(=O)CN(C)C(=O)c2ccc3[nH]c4c(c3c2)CC(C)CC4)cc1 (stereo unspecified) 6.52%
CC1CCc2[nH]c3ccc(C(=O)N(C)CC(=O)Nc4ccc(F)cc4)cc3c2C1 (stereo unspecified) 5.53%
CCOc1cccc2c1OC1(C)CC2NC(=O)N1c1ccc(OC)cc1 (stereo unspecified) 0.71%
C=CCN(c1ccc(F)cc1)S(=O)(=O)c1cc(C(=O)OCC(=O)N(C)C2CCS(=O)(=O)C2)ccc1Cl (stereo unspecified) 0.97%
CCC(=O)NC(=S)Nc1ccc(NC(=O)COc2ccccc2)cc1 -0.96%
CCC(=O)NC(=S)Nc1ccc(NC(=O)COc2ccc(Cl)cc2Cl)cc1 3.92%
Nc1nc(SCCN2C(=O)c3ccccc3C2=O)n[nH]1 -0.57%
CCOC(=O)C1(Cc2ccccc2)CCN(Cc2cccn2-c2nccs2)CC1 3.06%
CCOC(=O)C1(Cc2cccc(OC)c2)CCN(Cc2cccn2-c2ccccn2)CC1 0.49%
O=C(O)CN=C(NS(=O)(=O)c1ccc(Cl)cc1)c1ccc(F)cc1 0.86%
O=C(CSc1nc2ccccc2c(=O)n1Cc1ccco1)NCc1ccco1 0.72%
CCOC(=O)CSc1nc2ccccc2c(=O)n1Cc1ccco1 0.79%
Cc1[nH]n(-c2ccccc2)c(=O)c1Sc1ccc(Cl)cc1 2.83%
Cc1ccc(OCCn2cnc3cc([N+](=O)[O-])ccc3c2=O)cc1 5.29%
COc1ccc(N(CC(=O)NC2CCCC2)C(=O)c2ccc(C)s2)c(OC)c1 41%
COc1ccc(N(CC(=O)NC2CCCCC2)C(=O)c2ccc(C)s2)cc1OC 5.93%
CC(=O)c1ccc(OCCCC(=O)NNC(=O)c2ccccn2)cc1 1.08%
Cn1c(=O)c2ccccc2n(CC(=O)N2CCCc3ccccc32)c1=O 12.6%
COc1cc(C2NC(=O)NC(C)=C2C(=O)OCc2ccc(C)cc2)cc(OC)c1OC (stereo unspecified) 1.37%
CN(CC(=O)Nc1ccc(Cl)c(Cl)c1)C(=O)CNC(=O)C1CCCCC1 -0.65%
O=C(Cn1cnc2ccccc21)N/N=C/c1ccccc1 1.41%
CCOC(=O)c1c(-c2ccccc2)csc1NC(=O)c1cc(-c2ccccc2OC)on1 3.07%
COC(=O)c1c(-c2ccccc2)noc1C 3.69%
CCOC(=O)c1c(-c2cccc(C)c2)csc1NC(=O)C1CC=CCC1C(=O)O (stereo unspecified) 1.3%
COC(=O)c1c(-c2ccc(C)cc2)csc1NC(=O)c1c(-c2ccccc2)noc1C 45.8%
O=C(COc1ccc(S(=O)(=O)N2CCOCC2)cc1)NC1CC1 0.7%
CCO/N=C1\C(=O)N(c2ccccc2)c2ccccc21 10.6%
CN1CCN(c2ccc(Nc3ccnc4cc(Cl)ccc34)cc2)CC1 0.21%
Cc1ccc2[nH]ccc(=O)c2c1 4.4%
CCNc1oc(-c2cccc3ccccc23)nc1C#N 31%
CNc1oc(-c2cccc3ccccc23)nc1C#N 22.2%
O=C(NC1CCCCC1)c1cc(S(=O)(=O)N2CCOCC2)c(Cl)cc1Cl -0.26%

— PubChem BioAssay AID2391 (Southern Research Specialized Biocontainment Screening …, 2010)
